Measured values reported in PubChem BioAssay (NCI).
Values joined by “and” are separate entries in the source; they are usually repeats but may differ in a detail not shown here. Identical values can stand only once. Compounds without any hit were thinned out: in the full panel of roughly 83,000, 20% have a hit.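 Note: values are percent growth. 100 is the growth of untreated cells, values between 100 and 0 indicate rising inhibition; between -100 and 0 indicates cell death.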 Active and inactive are the calls of the source. Rule for the calls: active = growth percent below 10; inactive = the rest.

Key:
Assay in all cases: NCI-60 one-dose screen, 48 h (100 = growth as untreated, 0 = no growth, -100 = all killed)
NCI-H23 lung = tested on: NCI-H23 lung
NCI-H226 lung = settings: 10 µM unless noted
NCI-H322M lung = settings: 10 µM unless noted
HOP-62 NSCLC = settings: 10 µM unless noted
NCI-H460 lung = settings: 10 µM unless noted
HOP-92 NSCLC = tested on: HOP-92 NSCLC
NCI-H522 lung = tested on: NCI-H522 lung
A549/ATCC NSCLC = tested on: A549/ATCC NSCLC
786-0 renal = settings: 10 µM unless noted
COLO 205 colon = settings: 10 µM unless noted

Compound: COc1cc(NS(C)(=O)=O)ccc1Nc1c2ccccc2nc2ccccc12
- growth (NCI-H23 lung; 2.5 µM): 8.63% (active)
- growth (NCI-H23 lung; 10 µM): -3.53% (active) [middle of 4 runs]
- growth (NCI-H226 lung): -8.63% [2.5 µM] (active)
- growth (NCI-H322M lung): 83.9% [2.5 µM] (inactive)
- growth (HOP-62 NSCLC): 18.2% [2.5 µM] (inactive)
- growth (NCI-H460 lung): 4.6% [2.5 µM] (active)
- growth (HOP-92 NSCLC; 2.5 µM): 9.79% (active)
- growth (HOP-92 NSCLC; 10 µM): 42.5% (inactive) and 10.3% (inactive)
- growth (NCI-H522 lung; 2.5 µM): 43% (inactive)
- growth (NCI-H522 lung; 10 µM): -47.9% (active) and 4% (active) and 37.2% (inactive)
- growth (A549/ATCC NSCLC; 2.5 µM): 28.1% (inactive)
- growth (A549/ATCC NSCLC; 10 µM): 12.9% (inactive) [middle of 4 runs]
- growth (786-0 renal): -3.06% [2.5 µM] (active)
- growth (COLO 205 colon): 39.7% [2.5 µM] (inactive)

Compound: COC(=O)[C@@]12OC[C@]34[C@H]([C@@H](O)[C@@H]1O)[C@@]1(C)[C@H](O)C(=O)C=C(C)[C@@H]1C[C@H]3OC(=O)C(OC(C)=O)[C@@H]24 (some centres undefined)
- growth (NCI-H23 lung; 10 µM unless noted): -48.7% (active)
- growth (NCI-H226 lung): -65.4% (active)
- growth (NCI-H322M lung): -28.9% (active)
- growth (HOP-62 NSCLC): -30.7% (active)
- growth (NCI-H460 lung): -43.4% (active)
- growth (HOP-92 NSCLC; 10 µM unless noted): -44.2% (active)
- growth (NCI-H522 lung; 10 µM unless noted): -60.1% (active)
- growth (A549/ATCC NSCLC; 10 µM unless noted): -19.4% (active)
- growth (786-0 renal): -38.9% (active)
- growth (COLO 205 colon): -64.3% (active)

Compound: Cn1c2c(c3ccccc31)CCN1C[C@@H]3CCCC[C@H]3C[C@@H]21
- growth (NCI-H23 lung; 10 µM unless noted): 14.4% (inactive)
- growth (NCI-H226 lung): 32.3% (inactive)
- growth (NCI-H322M lung): 6.3% (active)
- growth (HOP-62 NSCLC): 40.7% (inactive)
- growth (NCI-H460 lung): 0.684% (active)
- growth (HOP-92 NSCLC; 10 µM unless noted): 33.4% (inactive)
- growth (NCI-H522 lung; 10 µM unless noted): 6.33% (active)
- growth (A549/ATCC NSCLC; 10 µM unless noted): 23.1% (inactive)
- growth (786-0 renal): -12.7% (active)
- growth (COLO 205 colon): -59.2% (active)

Compound: C=C(Cl)C(=NC(C)(C)C)Nc1ccccc1C
- growth (NCI-H23 lung; 10 µM unless noted): 98.8% (inactive)
- growth (NCI-H226 lung): 102% (inactive)
- growth (NCI-H322M lung): 109% (inactive)
- growth (HOP-62 NSCLC): 92.4% (inactive)
- growth (NCI-H460 lung): 106% (inactive)
- growth (HOP-92 NSCLC; 10 µM unless noted): 84.9% (inactive)
- growth (NCI-H522 lung; 10 µM unless noted): 67.7% (inactive)
- growth (A549/ATCC NSCLC; 10 µM unless noted): 111% (inactive)
- growth (786-0 renal): 97.9% (inactive)
- growth (COLO 205 colon): 55.2% (inactive)

Compound: O=[N+]([O-])c1ccc2c(N=Nc3ccc4ccccc4c3O)c(O)cc(S(=O)(=O)O)c2c1
- growth (NCI-H23 lung; 10 µM unless noted): 101% (inactive)
- growth (NCI-H226 lung): 103% (inactive)
- growth (NCI-H322M lung): 65.1% (inactive)
- growth (HOP-62 NSCLC): 97.5% (inactive)
- growth (NCI-H460 lung): 102% (inactive)
- growth (HOP-92 NSCLC; 10 µM unless noted): 101% (inactive)
- growth (NCI-H522 lung; 10 µM unless noted): 105% (inactive)
- growth (A549/ATCC NSCLC; 10 µM unless noted): 103% (inactive)
- growth (786-0 renal): 106% (inactive)
- growth (COLO 205 colon): 104% (inactive)

Compound: Cn1c2ccccc2c2nnc(N/N=C/c3ccccn3)nc21
- growth (NCI-H23 lung; 10 µM unless noted): 19.3% (inactive)
- growth (NCI-H226 lung): 5.03% (active)
- growth (NCI-H322M lung): 11.8% (inactive)
- growth (HOP-62 NSCLC): 4.96% (active)
- growth (NCI-H460 lung): -11.5% (active)
- growth (HOP-92 NSCLC; 10 µM unless noted): 14.5% (inactive)
- growth (NCI-H522 lung; 10 µM unless noted): 18.2% (inactive)
- growth (A549/ATCC NSCLC; 10 µM unless noted): 21.1% (inactive)
- growth (786-0 renal): -21.6% (active)
- growth (COLO 205 colon): -8.79% (active)
